About 79,000 compounds went through this panel and 15% of them were active in at least one assay; those are over-represented in the sample as a whole. Active and inactive are the calls of the source. Cut-off read from the data, not from the text of the source: active = growth inhibition above about 70%; inactive = the rest.
Experiments:
[1] = NCI Yeast Anticancer Drug Screen. Data for the rad50 strain (AID 155);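 note: 0% = growth of vehicle-only cultures of the same strain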; details: S. cerevisiae rad50 strain growth inhibition; at 50.0 µM; hits give high values
Procedure, shortened: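 Vehicle-treated cultures provide the reference for the growth inhibition reported for compound-exposed, repair-deficient yeast.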

[2] = NCI Yeast Anticancer Drug Screen. Data for the mec2-1 strain (AID 157); details: S. cerevisiae mec2-1 strain, at 50.0 µM, hits give high values
Procedure, shortened: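 Readout is yeast growth inhibition, normalised to vehicle-treated controls, in the mec2-1 strain exposed to compound.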

[3] = NCI Yeast Anticancer Drug Screen. Data for the sgs1 mgt1 strain (AID 161);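 note: 0% = growth of cultures given vehicle only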; details: S. cerevisiae sgs1 mgt1 strain, at 50.0 µM, hits give high values
Procedure, shortened: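 This yeast growth screen uses a strain with defined DNA-repair lesions; compound-treated growth is compared with vehicle-treated growth.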

[4] = NCI Yeast Anticancer Drug Screen. Data for the cln2 rad14 strain (AID 165);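 note: 0% = growth equal to vehicle treated cultures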; details: S. cerevisiae cln2 rad14 strain, at 50.0 µM, hits give high values
Procedure, shortened: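 Relative to vehicle controls, growth inhibition of compound-treated cln2 rad14 yeast was recorded.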

[5] = NCI Yeast Anticancer Drug Screen. Data for the bub3 strain (AID 167); details: S. cerevisiae bub3 mutant strain, at 50.0 µM, hits give high values
Procedure, shortened: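 Mutant yeast screening strain plus compound; vehicle-treated cultures serve as the 0% inhibition reference.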

[6] = NCI Yeast Anticancer Drug Screen. Data for the mlh1 rad18 strain (AID 175); details: S. cerevisiae mlh1 rad18 strain growth inhibition; at 50.0 µM; hits give high values
Procedure, shortened: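 Test agents were incubated with a yeast strain of defined genotype (DNA damage repair defect). Inhibition of growth was derived by comparison with vehicle-exposed cultures.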

Measured: growth inhibition

O=C(COc1ccc(Cl)cc1)OCCCl
inactive: [1] 10% | [2] 8.3% | [3] 9.1% | [4] 0.35% | [5] 9.3% | [6] 8.3%

CCc1cc2c(oc3cc(C)ccc32)c(=O)n1C
inactive: [1] -12.4% | [2] -7.7% | [3] -13.8% | [4] 13.5% | [5] -14.2% | [6] -8.75%

Cc1cccc(CSc2nc(N)nc3ncn(C4CC(O)C(CO)O4)c23)n1 (stereo unspecified)
inactive: [1] -20.9% | [2] 3.5% | [3] 10.7% | [4] -48.2% | [5] 2.05% | [6] -19.6%

Cc1nccc2c3ccccc3n(S(=O)(=O)O)c12
inactive: [1] -4.7% | [2] 26.1% | [3] 11.4% | [4] 55% | [5] -5.95% | [6] 9%

O=S(=O)(/C=C/S(=O)(=O)c1ccccc1)c1ccccc1
active: [1] 98.4% | [2] 98.8% | [3] 98.8% | [4] 97.9% | [5] 98.5% | [6] 98.2%

O=[N+]([O-])c1ccc(N=NC(=S)NNc2ccccc2)cc1
inactive: [1] 38.9% | [2] 0.65% | [3] 39.5% | [4] -3.35% | [5] 20.2% | [6] 23.5%

CC(C)[Si]1(C(C)C)N([Si](C)(C)F)[Si](C(C)C)(C(C)C)N1[Si](C)(C)F
inactive: [1] 7.7% | [2] 6.25% | [3] -3.05% | [4] 21% | [5] -4.45% | [6] 26.2%

CCC(C(=O)c1ccccc1)C1(C(=O)OC)NC(=S)NC(=O)C1C#N (stereo unspecified)
inactive: [1] 3.25% | [2] -2.85% | [3] -2.55% | [4] -17.9% | [5] -8.05% | [6] 4%

COC(=O)c1cc([N+](=O)[O-])c(Br)s1
active: [1] 99.3% | [2] 99.6% | [3] 99.6% | [4] 99.5% | [5] 99.3% | [6] 99.3%

CCCCCCCCCCCCCCCCSc1ccc(S(=O)(=O)N(C)C)cc1N
inactive: [1] -16.3% | [2] -36.8% | [3] 3.15% | [4] 10% | [5] 0.75% | [6] 11.9%

CCOC(=O)C(C)C(CCC#N)(C(=O)OCC)C(=O)OCC (stereo unspecified)
inactive: [1] -9.9% | [2] -24.1% | [3] -24% | [4] -0.35% | [5] -11.8% | [6] -9.3%

CCOC(=O)C1C2CCCC(=O)C21 (stereo unspecified)
inactive: [1] 9% | [2] -4.5% | [3] 3.9% | [4] -56.8% | [5] 12.1% | [6] 3.3%

COC(=O)C1c2ccc(C)cc2-c2cc(C)ccc21
inactive: [1] 16.5% | [2] -36.9% | [3] 8.55% | [4] 17.4% | [5] 26.4% | [6] 32.6%

CC1CCCC(C(O)(C(=O)O)C2CCCCC2)C1 (stereo unspecified)
inactive: [1] 23.2% | [2] 12.6% | [3] 22.4% | [4] 13.1% | [5] 13.1% | [6] 26.6%

S=C(Nc1ccc(Cl)cc1)Nc1ccc(Cc2ccc(NC(=S)Nc3ccc(Cl)cc3)cc2)cc1
inactive: [1] 53.9% | [2] 36.2% | [3] 49.6% | [4] 59.4% | [5] 53.6% | [6] 20.4%

CCCCNC(=S)SSSSC(=S)NCCCC
inactive: [1] -8.45% | [2] -14% | [3] -6.05% | [4] -53.5% | [5] 8.7% | [6] -7.55%

O=C1CCCc2ccc([N+](=O)[O-])c(O)c21
inactive: [1] 11% | [2] 10.1% | [3] -2.55% | [4] 4.4% | [5] 9.8% | [6] 8.65%

Cc1[nH]n(-c2ccccc2)c(=O)c1N=Nc1cccc(C(F)(F)F)c1
inactive: [1] 8.7% | [2] 14.7% | [3] 17.8% | [4] -4.75% | [5] 6.95% | [6] 15.7%

Cc1cc(=O)c2c(=O)n(-c3ccccc3)[nH]c2[nH]1
inactive: [1] -34.7% | [2] -13.1% | [3] -11.2% | [4] -27.2% | [5] -13.4% | [6] -6.35%

CN1CCN(c2nc3c(c(=O)n(C)c(=O)n3C)n2C)CC1
inactive: [1] -4.9% | [2] 5.35% | [3] -18.8% | [4] -6.1% | [5] -11% | [6] 6.2%

Cc1nc(N)[nH]c(=O)c1CCO
inactive: [1] -1.3% | [2] -23% | [3] -36.6% | [4] 3.3% | [5] -15.1% | [6] -3.8%

CC1(C)C(CCO)CC1CCO (stereo unspecified)
inactive: [1] 2.25% | [2] -2.5% | [3] -1.45% | [4] -0.45% | [5] 0.4% | [6] -7.5%

CN(C)Cc1[nH]c2ccccc2c1C(=O)c1ccccc1
inactive: [1] -4.55% | [2] -8.85% | [3] -12.2% | [4] -18.7% | [5] -25.5% | [6] -25.6%

CCN(CC)CCC(=O)c1cnc(-c2ccccc2)nc1C
inactive: [1] 7.35% | [2] 35.1% | [3] 38.7% | [4] 2.5% | [5] 17.5% | [6] 20.1%

CCC1(C)N=C(C)C(C)S1 (stereo unspecified)
inactive: [1] -7.6% | [2] -1.3% | [3] -13.7% | [4] 4.9% | [5] -16.3% | [6] 6.2%

CCn1c(=O)c2[nH]c(Br)nc2n(CC)c1=O
inactive: [1] 1.95% | [2] -0.6% | [3] 5.95% | [4] -6.85% | [5] 0.3% | [6] -9.45%

O=C(Nc1cccc(Cl)c1Cl)c1cc(/C=C/c2ccc([N+](=O)[O-])cc2)on1
inactive: [1] -21.2% | [2] 1.15% | [3] -12.8% | [4] 9.1% | [5] -8.25% | [6] -3.85%

N#CC(c1ccccc1)[N+](=O)[O-] (stereo unspecified)
inactive: [1] 11.2% | [2] -5.05% | [3] -2.45% | [4] 9.3% | [5] -2.95% | [6] 22.8%

CCCC(C(C)=O)C(C)=O
inactive: [1] -7.8% | [2] -0.65% | [3] -4.85% | [4] 0.3% | [5] 6% | [6] -4.25%

CCOC(=O)/C=C(/C)N
inactive: [1] -19.1% | [2] -7.25% | [3] -14.2% | [4] 8.45% | [5] 1.85% | [6] -0.75%

Cc1cc([N+](=O)[O-])c(Cl)cc1Cl
inactive: [1] -22.8% | [2] 25.3% | [3] -9.35% | [4] 26.5% | [5] 12.2% | [6] 5.5%

CC(=O)c1ccccn1
inactive: [1] -8.7% | [2] -31.4% | [3] -13.8% | [4] -7.3% | [5] -22.8% | [6] -26.6%

CCOC(=O)c1cc2cc(Cc3ccc4[nH]c(C(=O)OCC)cc4c3)ccc2[nH]1
inactive: [1] -12.8% | [2] -21.4% | [3] -26.2% | [4] -26.4% | [5] -32.2% | [6] -43.6%

c1ccc(P(CCCP(c2ccccc2)c2ccccc2)c2ccccc2)cc1
inactive: [1] -15.7% | [2] 21.4% | [3] -24.6% | [4] 38.4% | [5] -0.05% | [6] -15.8%

CC1=C(CCC#N)C(=O)C(CCC#N)C(C)(C)C1 (stereo unspecified)
inactive: [1] 0.15% | [2] -8.65% | [3] -16.6% | [4] -29.6% | [5] -2.75% | [6] -7.9%

Cc1cc(N(CCC#N)CCC#N)ccc1N=Nc1ccccc1[N+](=O)[O-]
inactive: [1] -44.7% | [2] -38.1% | [3] -13.3% | [4] 12.8% | [5] -32% | [6] -24.1%

Nc1cccc(OCCOc2ccccc2[N+](=O)[O-])c1
inactive: [1] 5% | [2] 26.6% | [3] 28.1% | [4] -4.7% | [5] 29.5% | [6] 18.9%

CCC(=N)C(c1ccccc1)(c1ccccc1)C(C)CN(C)C (stereo unspecified)
inactive: [1] 23.6% | [2] -7.3% | [3] -2.4% | [4] -4.75% | [5] -9.15% | [6] 13.7%

O=C(NC/C(Cl)=C/Cl)Nc1cccc2c1CCCC2
inactive: [1] -5.5% | [2] -13.2% | [3] 19.8% | [4] -10.8% | [5] 22% | [6] 3.6%

Cc1cc2oc3ccccc3c(=O)c2c(C)c1Cl
inactive: [1] -18.1% | [2] 5.1% | [3] -9.65% | [4] -3.1% | [5] 10.4% | [6] -3.6%

O=C(Nc1ccccc1-c1ccccc1)c1cccnc1
inactive: [1] 2.65% | [2] 22.6% | [3] 9.2% | [4] 8.1% | [5] -11.2% | [6] 5.45%

— PubChem BioAssay (NCI)
